High-throughput results as filed in PubChem BioAssay.
Only some compounds are listed: those with a hit (about 1.8% of all), similar ones and a draw of the others.
PfHsp40 rescue: compounds rescuing yeast from Plasmodium falciparum HSP40 toxicity; S. cerevisiae expressing PfHsp40, growth rescue, ATP luminescence; growth rescue, % at 12.5 µM; hit rate 0.68% among 340,000; in the data active = growth rescue above about 28%, passing the limit was not always enough;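 also: yeast W303a lacking pdr1 and pdr3 grown in galactose medium; growth measured after three days at 30 °C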
PrPC TRFRET: inhibitors of human cell surface prion protein PrPC; P04156; TR-FRET read-out; inhibition, % at 13.8 µM; hit rate 0.43% among 370,000; AID 720596; in the data active = inhibition above about 24%
SSB-PriA inh: blocks PriA binding to SSB C-terminal tail; AlphaScreen SSBct-PriA binding, biotinylated peptide; inhibition, % at 33 µM; hit rate 0.6% among 430,000; AID 1272365; in the data active = inhibition mostly above about 37%, no sharp cut-off; inactive = mostly below about 20%
PrP 5UTR inh: inhibition of PrP 5' UTR reporter expression. cell-based PrP 5' UTR mRNA reporter, plate reader. inhibition, % (test concentration not listed). hit rate 0.35% among 340,000; in the data active = inhibition above about 52%
MazF activator: MazEF (E. coli) toxin RNase activation. P0AE70. FAM/BHQ RNA-DNA oligo cleavage fluorescence, 5 h. activation, % at 20 µM. hit rate 0.32% among 350,000; in the data active = activation above about 50%
Target sequence (P0AE70 whole entry, looked up): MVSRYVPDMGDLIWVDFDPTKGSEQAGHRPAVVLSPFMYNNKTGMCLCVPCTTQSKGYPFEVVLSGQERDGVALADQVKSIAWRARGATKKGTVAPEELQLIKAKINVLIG
Hits are given with their value; – = inactive; · = no result shown; + = active, no number.

SMILES	PfHsp40 rescue	PrPC TRFRET	SSB-PriA inh	PrP 5UTR inh	MazF activator
CC1CCN(c2ccc3c(c2)S(=O)(=O)c2cccc(C(=O)NCc4ccc(F)cc4)c2C3=O)CC1	–	–	–	–	+
CC(C)C[C@H](NC(=O)C1CCN(S(=O)(=O)c2ccccc2)CC1)C(=O)NCc1cccnc1	–	–	–	–	–
CC(C)c1cccc(C(C)C)c1NC(=O)COC(=O)C1CCC1	–	–	–	–	–
Cc1cc(C)n(-c2nc3ccccc3nc2Nc2ccc3c(c2)OCO3)n1	–	–	–	–	–
Cc1ccsc1/C=N/NC(=O)C(N)=O	–	–	·	–	–
O=C(Nc1ccccc1[N+](=O)[O-])C(=O)N1CCN(Cc2ccc3c(c2)OCO3)CC1	·	·	50.0	·	·
O=C(c1ccco1)N(Cc1ccccc1)c1cccc([N+](=O)[O-])c1	–	–	–	–	–
O=Cc1cc(OCc2ccccc2)ccc1[B-](F)(F)F	160	–	–	–	–
COc1ccc(N2CC(O)=C(c3nc4ccccc4s3)C2=N)cc1	–	–	–	–	–
O=C(CSCc1ccccc1)NCCn1ccnc1-c1ncccn1	·	·	42.0	·	·
CCSc1nnc(NC(=O)c2ccc(F)c(S(=O)(=O)N3CCOCC3)c2)s1	–	–	–	–	–
Cc1oc2cc(OCC(N)=O)ccc2c(=O)c1-c1ccccc1	·	·	–	·	·
Cc1cc(C)nc(NC(=O)c2ccc(C)c(C)c2)n1	–	–	–	–	–
Cc1cc(C)cc(OCC(=O)Nc2nc(-c3ccccn3)cs2)c1	–	–	–	–	–
Cc1ccccc1N=C1NN=C(c2ccccc2F)CS1	–	–	39.2	–	–
COC(=O)c1c(NC(=O)CSc2n[nH]c(N)n2)sc(C)c1C	–	–	–	–	–
CCOc1ccc(OCC(=O)Nc2cccc(S(=O)(=O)NC3=NCCC3)c2)cc1	–	–	–	–	–
C=CCn1c(=O)c(C(=O)NCc2ccccc2)c(O)c2ccccc21	129	–	–	–	–
O=[N+]([O-])c1ccc(C=NNc2ccccc2)cc1	30	–	–	–	–
COc1cccc(OC)c1C(=O)NCCS(=O)(=O)N1CCN(c2ccccn2)CC1	·	·	–	·	·
C#CCOCCOCCOCCNc1nc(N2CCN(C(=O)C(Cc3cc4ccccc4[nH]3)n3cc(C(N)Cc4ccc(O)cc4)nn3)CC2)nc(N2CCN(C(=O)C(Cc3cc4ccccc4[nH]3)n3cc(C(N)Cc4ccc(O)cc4)nn3)CC2)n1 (stereo not given)	·	·	39	·	–
Cc1cc(C)cc(C(=O)Nc2nc(-c3ccccn3)cs2)c1	·	·	92.0	·	·
C#CCOCCOCCOCCNc1nc(N2CCN(C(=O)[C@H]([C@@H](C)CC)n3cc([C@@H](N)Cc4ccc(O)cc4)nn3)CC2)nc(N2CCN(C(=O)[C@H]([C@@H](C)CC)n3cc([C@@H](N)Cc4ccc(O)cc4)nn3)CC2)n1	–	–	–	–	51
Cc1sc2nc(CN3CCN(S(=O)(=O)c4cccc5nonc45)CC3)[nH]c(=O)c2c1C	–	–	–	–	–
COc1ccc(CC(=O)NC2CCC(Oc3cnccn3)CC2)cc1OC (stereo not given)	·	·	–	·	·
SMILES	PfHsp40 rescue	PrPC TRFRET	SSB-PriA inh	PrP 5UTR inh	MazF activator
Cc1nnsc1C(=O)N1CCC(Cn2cccn2)CC1	·	·	–	·	·
Cc1n[nH]c(C)c1N=Nc1ccc(Br)cc1	242	–	–	–	–
O=[N+]([O-])c1ccc(N/N=C/c2ccccc2)c(F)c1	–	–	·	–	234
COc1ccc(/C=N/Nc2cc(C)nc(-n3nc(C)cc3C)n2)c(OC)c1	178	–	·	–	–
O=[N+]([O-])c1cccc(N/N=C/c2ccc(N3CCOCC3)cc2)c1	–	–	·	–	–
CN(C(=O)COC(=O)c1ccccc1C(=O)N1CCN(c2ccccc2)CC1)c1ccccc1	–	–	–	–	–
O=[N+]([O-])c1ccc(C=CC=Cc2ccccc2)cc1	·	–	·	·	68
CC1=CC2=NC(=O)/C(=C\c3ccc(-c4cccc(Cl)c4)o3)C(=N)N2O1	–	–	–	–	84
Cc1ccc(NC(=O)C(C)OC(=O)c2cc(=O)[nH]c3ccccc23)cc1S(=O)(=O)N1CCOCC1 (stereo not given)	–	–	–	–	–
O=C(NCCC(=O)N1CCCCCCC1)c1ccc(Br)cc1	70	–	–	–	–
CCOc1ccccc1NC(=O)Nc1cccc(C(C)=O)c1	–	–	–	–	–
COC(OC)c1ccnc(-c2ccc(OC(C)=O)cc2)n1	52	–	–	–	–
Cc1ccc(C(=O)Nc2nc(-c3ccccn3)cs2)s1	58.9	–	46.7	–	–
CCCCc1cc(=O)oc2cc(OCC(=O)N[C@@H](Cc3ccccc3)C(=O)O)ccc12	–	–	–	–	–
c1ccc(-c2nnc3sc(-c4ccco4)nn23)nc1	·	·	–	·	·
O=C(Nc1cccnc1)c1cccc(S(=O)(=O)N2CCc3ccccc32)c1	–	–	–	–	–
COc1ccc(-c2csc(N(Cc3ccco3)C(=O)c3cccs3)n2)cc1	–	–	–	–	64
